According to ChEMBL document CHEMBL3988442, “University of Dundee, Small-Polar-MMV Screening Library” (2021):
About 13,000 (27%) of roughly 48,000 compounds showed an effect of 50% or more. This is one part of the list.

tested on: Wolbachia pipientis; experiment: Anti-Wolbachia Cell-Based Screen; assay type: functional; design: scale not given: in the data most compounds retested in dose-response had high values; details: 5 µM

Going from `CC(=O)c1cc2ncc(C(=O)NC3CCCCC3)cc2[nH]1` to `CC(=O)c1cc2ncc(C(=O)NC3CCCC3)cc2[nH]1`, the “Percent Effect” value rises from 114.6% to 115.8%.

First: CCNc1ncc(C(=O)NC2CCc3ccccc3C2)cn1 (stereo not drawn)
Second: CCNc1ncc(C(=O)NC2CCSC2)cn1 (stereo not drawn)
The “Percent Effect” value of the first is lower: 2.788% for the first, 5.956% for the second.

First: CC(C)(C)OC(=O)NC1CCC(NC(=O)c2ccc[nH]2)CC1 (stereo not drawn)
Second: CC(=O)c1cc2ncc(C(=O)NC3CC3)cc2[nH]1
The “Percent Effect” value of the first is lower: -46.12% for the first, 127.3% for the second.

First: O=C(NC1CCCCC1)c1c(F)cccc1F
Second: O=C(NC1(C(=O)NC2CCCC2)CCCC1)c1ccc2[nH]ncc2c1
The “Percent Effect” value of the first is lower: -11.27% for the first, 2.222% for the second.

Going from `CCOc1ccccc1OCCN(C)Cc1ncnn1CC` to `Cc1ccc2cc(CN(C)Cc3nccs3)c(=O)[nH]c2c1`, the “Percent Effect” value rises from -5.335% to -5.099%.

First: Cc1n[nH]cc1CNCC(O)c1ccc(F)c(F)c1.Cl (stereo not drawn)
Second: Cc1ccc(-c2ccnc(NC(C)c3n[nH]c(=O)[nH]3)n2)c(C)n1 (stereo not drawn)
The “Percent Effect” value of the first is lower: -9.621% for the first, 6.558% for the second.

First: Cn1cc(N2C[C@@H]3CN(Cc4ccoc4)C[C@@H]3C2=O)cn1.O=C(O)C(F)(F)F
Second: CC1N(c2cnn(C)c2)C(=O)COC12CCN(Cc1ccoc1)CC2 (stereo not drawn)
The “Percent Effect” value of the first is lower: -5.785% for the first, 110.5% for the second.

Compared with `Cc1nc(CN2C(=O)COC3(CCN(Cc4ccco4)CC3)C2C)cs1.O=C(O)C(F)(F)F` (stereo not drawn), `CC1N(c2cnn(C)c2)C(=O)COC12CCN(Cc1ccco1)CC2.O=C(O)C(F)(F)F` (stereo not drawn) is higher in “Percent Effect” value: -6.139% for the first, 117% for the second.

First: Cn1cc(N2CC3(CCN(CC4CCOCC4)CC3)OCC2=O)cn1.O=C(O)C(F)(F)F
Second: Cn1cc(N2CC3(CCN(CC4CC4)C3)CC2=O)cn1.O=C(O)C(F)(F)F (stereo not drawn)
The “Percent Effect” value of the first is lower: -12.75% for the first, 3.9% for the second.

Going from `CC1N(c2cnn(C)c2)C(=O)COC12CCN(CC1CC1)CC2.O=C(O)C(F)(F)F` (stereo not drawn) to `CN1CC(=O)N(c2cnn(C)c2)CC12CCN(Cc1ccccc1)C2.O=C(O)C(F)(F)F.O=C(O)C(F)(F)F` (stereo not drawn), the “Percent Effect” value falls from 102.9% to -7.753%.

Going from `Cc1nn(C)c2nc(NC(C)c3nnn[nH]3)sc12` (stereo not drawn) to `Cc1nn(C)c2nc(NC(C)c3n[nH]c(=O)[nH]3)sc12` (stereo not drawn), the “Percent Effect” value falls from 114.7% to 96.4%.

Compared with `CCSCCNc1nc2c(s1)c(C)nn2C`, `CCCOCCNc1nc2c(s1)c(C)nn2C` is lower in “Percent Effect” value: 7.108% for the first, -0.9549% for the second.

First: Cc1nc(C(C)Nc2nc3c(s2)c(C)nn3C)n[nH]1 (stereo not drawn)
Second: Cc1csc(CNc2nc3c(s2)c(C)nn3C)n1
The “Percent Effect” value of the first is higher: 87.1% for the first, -2.391% for the second.

Going from `Cc1nn(C)c2nc(NCCOCCO)sc12` to `Cc1nn(C)c2nc(NC3CCNCC3)sc12`, the “Percent Effect” value rises from -15.08% to 10.32%.
